Records with an inconclusive call do not appear. A number with no mark means an inactive call. The source made the active and inactive calls. Calls come from the whole dose curve; as a rule, active = well fitted curve in the direction sought with a large enough effect; inconclusive = small, poorly fitted or top-dose-only effect, or another doubt; inactive = no such curve, though single readings can be large; an effect the other way counts as inactive or inconclusive. Numbered stars: 1 amine (or outer) side, 2 acyl side, 3 side chain; on linkers, the order of the positions; unused ones are H or OH. Bridge positions count the residues as written; N and C are the ends. Square brackets hold non-standard residues; d marks the D form. Peptide text beside a SMILES is read from it. ξ: configuration not given here. Phe(3R-OH) = O=C([C@@H](N[*:1])[C@H](O[*:3])c1ccccc1)[*:2]; NMeTrp(4-OMe) = CN[C@@H](Cc1c[nH]c2cccc(OC)c12)C(=O)O; ξThr(3R)(O-yl) = C[C@@H](O[*:3])C(N[*:1])C(=O)[*:2]; NMeThr(3ξ) = CN[C@H](C(=O)O)C(C)O; NMeL = CN[C@@H](CC(C)C)C(=O)O; NMeV = CN[C@H](C(=O)O)C(C)C; ξIle = CC[C@H](C)C(N)C(=O)O; ξV = CC(C)C(N)C(=O)O

The text below walks through data of PubChem BioAssay (NCATS).

The nature of test [1]: UWB1.289 Cancer Cell Toxicity qHTS against the NCATS CANVASS Library (AID 1347347). Note: nearly all actives have a fitted effect of over 60% in size. Note: potency is the fitted concentration of half-maximal effect. Summed up: (§1)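 Step one: seed 1000 cells per well. Step two: incubate 4 h. Step three: add test compounds in 11 concentrations. Step four: culture 72 h, then add CellTiter-Glo and record luminescence after 15min.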
Test [2] is described as follows: SW1088 Cancer Cell Toxicity qHTS against the NCATS CANVASS Library (AID 1347350). Note: nearly all actives have a fitted effect of over 75% in size. An outline of the steps: as §1
(In general: qHTS replaces the single test concentration by a dilution series.)

Test [3] is described as follows: A2780 Cisplatin Sensitive Ovarian Cancer Cell Toxicity qHTS against the NCATS CANVASS Library (AID 1347353). Note: nearly all actives have a fitted effect of over 60% in size. Note: potency is the fitted concentration of half-maximal effect. Summed up:
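Luminescent ATP content (ATPLite, 10 min at room temperature) served as the read-out after cells had been exposed to compounds for 72 hours at 37 °C. Dosing followed an 11-point concentration series.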

Test [4] can be described thus: UWB1.289-WTBRCA1 Cancer Cell Toxicity qHTS against the NCATS CANVASS Library (AID 1347354). An outline of the steps: (§2)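 Luminescent ATP read-out (CellTiter-Glo, 15min at room temperature) measures survival after cells face an 11-point compound series for 72 hours at 37 degrees C/5% CO2.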
Test [5] in a line: HEK-293 Cancer Cell Toxicity qHTS against the NCATS CANVASS Library (AID 1347355). For outcome: series mostly up to about 46 µM. Note: nearly all actives have a fitted effect of over 65% in size. Note: potency is the fitted concentration of half-maximal effect. An outline of the steps:
as §2

For test [6], the system named is NAD(P)H diaphorase (Clostridium kluyveri). The test is described as follows: Diaphorse counterscreen qHTS: Assay Interference Panel against the NCATS CANVASS Library (AID 1347362). Summed up:
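Clostridium kluyveri diaphorase in PBS + 0.01% Tween-20 preincubated 15 min with compounds. Resazurin and NADH then added for 5 min at room temperature in the dark; resorufin fluorescence read (ex 525, em 598).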

The nature of test [7]: KB-8-5-11 Cancer Cell Toxicity qHTS against the NCATS CANVASS Library (AID 1347364). Note: nearly all actives have a fitted effect of over 75% in size. An outline of the steps: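 Plate 500 KB-8-5-11 cells per well in DMEM + 10% FBS, add compounds by pin transfer, incubate 72 hr at 37C. Add CellTiter-Glo, wait 10 minutes at room temperature, read luminescence.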
Test [8] is described as follows: SDT Cancer Cell Toxicity qHTS against the NCATS CANVASS Library (AID 1347365). Note: nearly all actives have a fitted effect of over 60% in size. Note: potency is the fitted concentration of half-maximal effect. Summed up:
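qHTS, SDT dog glioma line, 500 cells/well; cpds 11 pts; 72 hr, 37C, 5% CO2; CellTiterGlo ATP luminescence.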

The nature of test [9]: KB-3-1 Cancer Cell Toxicity qHTS against the NCATS CANVASS Library (AID 1347366). Note: nearly all actives have a fitted effect of over 75% in size. Note: potency is the fitted concentration of half-maximal effect. Summed up:
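KB-3-1 cells (500 cells/well) in DMEM + 10% FBS were treated with compounds for 72 hr at 37C, 5% CO2. Viability was read as CellTiter-Glo luminescence after 10 minutes at room temperature.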

A short description of test [10]: qHTS for Hypoxia signaling pathway (HIF-1) antagonists against the NCATS CANVASS Library (AID 1347374). Note: nearly all actives have a fitted effect of over 60% in size. Note: potency is the fitted concentration of half-maximal effect. Summed up:
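HRE-bla ME-180 cells in medium with 0.5% dialyzed FBS received compounds (11-point series) plus CoCl2 (60 uM addition stock) for 17 hrs at 37C. Beta-lactamase activity read with CCF4 (405 nm ex, 460/530 nm em); CellTiter-Glo viability measured in same wells.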

Test [11] can be described thus: qHTS for Hypoxia signaling pathway (HIF-1) agonists against the NCATS CANVASS Library (AID 1347375). An outline of the steps: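 ME-180 HRE-bla reporter cells; 2,000/well, 0.5% dialyzed FBS; cpd added after 5 h, 17 h 37C/5% CO2; CCF4-AM 2 h RT; FRET 460/530 nm; CellTiter-Glo viability same wells, 30 min.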
The nature of test [12]: qHTS for H2AX Agonists against the NCATS CANVASS Library (AID 1347378). Summed up:
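CHO-K1 cells were plated overnight at 37C, then exposed to compounds (concentration series, 0.76% DMSO final) for 3 hr at 37C. Lysates received Eu-cryptate anti-pH2AX (S139) and d2 anti-H2AX antibodies; after 24 hr at room temperature, TR-FRET 665/620 nm ratio was read.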

Test [13] in a line: qHTS for Activators of p53 Stress Response Pathway screened against the NCATS CANVASS Library (AID 1347388). Summed up: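 p53RE-bla HCT-116 cells (4000/well) were pre-incubated for 5 h, then treated with compound (11 points) for 16 h at 37C. After 2 h with CCF4, the 460/530 nm ratio gave reporter activation; CellTiter-Glo measured viability.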
Test [14] in a line: Secretion counterscreen for inhibitors of the SERCaMP assay screened against the NCATS CANVASS Library (AID 1347390).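 Note: light from luciferase secreted into medium read as a measure of general secretion.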 Note: potency is the fitted concentration of half-maximal effect. An outline of the steps: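 SH-SY5Y cells expressing constitutively secreted GLuc, 1000 cells/well, attached 4 h at 37C, then exposed to compounds (0.001 - 77 uM, 11-pnt series) for 20 h. Coelenterazine added; luminescence read to flag secretory-pathway interferers.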
On the technique in general: A counterscreen serves to expose hits that act by an unwanted route or on another target.

A short description of test [15]: qHTS for activators of dead-cell proteases activity screened against the NCATS CANVASS Library (AID 1347392).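 Note: luminescence from protease leaking out of membrane-damaged cells cleaving impermeant substrate; rising signal means more cytotoxicity.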 Summed up:
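HepG2 cells, 2000/well, attached 18 h at 37C, then exposed to compounds (11-point qHTS) for 5 h. Dead-cell protease release read as luminescence from cell-impermeant AAF-aminoluciferin substrate after 15 min at room temperature.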

Test [16] is described as follows: qHTS for inhibitors of ER calcium dysfunction: SERCaMP assay screened against the NCATS CANVASS Library (AID 1347393). Note: nearly all actives have a fitted effect of over 40% in size. Note: potency is the fitted concentration of half-maximal effect. An outline of the steps:
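SH-SY5Y GLuc-SERCaMP, 1000 cells/well, 4 h attach; cpd 16 h, 37C/5% CO2; thapsigargin (added as 6x 600 nM) 4 h; coelenterazine; luminescence. Reduced reporter release = ER Ca stabilization.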

Test [17] is described as follows: qHTS for inhibitors of Wild type Zika virus screened against the NCATS CANVASS Library (AID 1347396).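 Note: ATP luminescence of surviving cells so rescue from viral cell killing; series mostly up to about 46 µM.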 An outline of the steps: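 Vero 766 cells, 1000/well, o/n attach; cpds pin-transferred (11-pt qHTS); WT Zika added; 72 h, 37C, 5% CO2; CellTiter Glo lumi. Uninfected + vehicle = 100% inhibition.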
A short description of test [18]: DH5-alpha competent E. coli microbial cell viability qHTS against the NCATS CANVASS Library (AID 1347377). Conditions: outcome: dose series up to 46.1 µM unless noted. An outline of the steps:
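qHTS, 11-pt; E. coli DH5-alpha, 0.2 OD; o/n 37C/5% CO2; BacTiter-Glo, 20 min RT; luminescence.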

Test [19] in a line: Viability qHTS for inhibitors of the SERCaMP assay screened against the NCATS CANVASS Library (AID 1347400). Note: nearly all actives have a fitted effect of over 70% in size. Note: potency is the fitted concentration of half-maximal effect. An outline of the steps:
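SH-SY5Y SERCaMP MJH297 cells, 1000/well; 4 h settle, 37C/5% CO2; pin-transferred cpds; 48 h; CellTiter-Glo lum. Pos ctrl bortezomib 0.0001 - 4.6 uM.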

The nature of test [20]: Redox Reaction Profiling qHTS: Assay Interference Panel against the NCATS CANVASS Library (AID 1347401). An outline of the steps:
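Compounds in 11-point series incubated with 5 uM resazurin and 200 uM DTT in 50 mM HEPES pH 7.3, 50 mM NaCl. Resorufin fluorescence (Ex 525/Em 598) read before and after 15 min in the dark.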

With `C=C1C[C@@]23C=CC(=O)[C@@](C)(CCC(=O)Nc4c(OC5O[C@H](CO)[C@@H](O)[C@H](O)[C@H]5O)ccc(C(=O)O)c4O)C2C[C@@H]1CC3` (some centres undefined), the Potency entry in [1], in test [2], in [3], in test [4], in test [5] and in test [6] was “inactive” in each case. Moreover, the Potency result in [7], in test [8], in [9], in test [10], in test [11] and in test [12] was “inactive” each time. Moreover, the Potency entry in [13], in test [14], in test [15], in [16] and in [17] was “inactive” in each case.

Consider `C[C@H]1C[C@@H]([C@@H]2CC[C@]34O[C@H](CC[C@@]35C[C@H](C)C(=O)O5)CN24)OC1=O`, for which the Potency result in [1], in [2], in test [3], in test [4], in test [5] and in test [6] was “inactive” each time. For the same molecule, the Potency result in test [7], in test [8], in test [9], in [10], in test [11] and in [12] was “inactive” throughout. For the same molecule, the Potency result in test [13], in test [15], in test [16], in test [17], in test [19] and in test [20] was “inactive” throughout. In test [18], the call was inactive.

Consider `CO[C@H]1/C=C/CC[C@@H](S[C@@H]2O[C@H](CO)[C@@H](O)[C@H](O)[C@H]2O)CC(=O)O[C@@H](/C(C)=C/[C@H](C)C(=O)CCCC2CC(=O)NC(=O)C2)[C@@H](C)[C@@H]1O`, for which the Potency in test [1] is 2980 nM (active); in [3] it was 1050 nM (active); in test [5] it was 1870 nM (active); in test [8] it was 1180 nM (active); in test [9], 20900 nM (active); in test [10] it was 2110 nM (active). Moreover, the Potency is 7670 nM (active) in test [14] and 12000 nM (active) in [19]. Also, the Potency entry in test [6], in [11], in [13], in test [15], in [16] and in test [17] was “inactive” each time. Moreover, the molecule was called inactive in test [18].

Consider `CC[C@H](C)C(NC(=O)[C@@H](NC)C(C)C)C(=O)NC1C(=O)N(C)[C@@H](C(C)O)C(=O)N[C@@H](C(C)C)C(=O)N(C)[C@@H](CC(C)C)C(=O)NC(C(C)C)C(=O)N(C)[C@@H](C(C)C)C(=O)N(C)[C@@H](Cc2c[nH]c3cccc(OC)c23)C(=O)N[C@@H](C(C)C)C(=O)N[C@@H]([C@H](O)c2ccccc2)C(=O)N[C@@H](C(C)C)C(=O)O[C@@H]1C` (stereo partly drawn) (H-[NMeV][ξIle][ξThr(3R)(O-yl)][NMeThr(3ξ)]V[NMeL][ξV][NMeV][NMeTrp(4-OMe)]V[Phe(3R-OH)]V; ester 3-C), for which the Potency entry in test [1], in test [2], in test [3], in test [4], in test [5] and in test [6] was “inactive” throughout. For the same molecule, the Potency entry in [7], in test [9], in test [10], in [11], in test [12] and in test [13] was “inactive” each time. Further, the Potency entry in [14], in test [15], in test [17], in [19] and in test [20] was “inactive” each time. In addition, in test [18], the result was inactive. In addition, in [16], the Potency is 27200 nM (active).

Regarding `COc1cc(/C=C/C(=O)O)ccc1O`, the Potency entry in test [1], in test [2], in test [3], in test [4], in [5] and in test [6] was “inactive” throughout. Besides, the Potency result in test [7], in test [8], in test [9], in test [10], in test [11] and in test [12] was “inactive” in each case. In addition, the Potency entry in test [13], in test [15], in test [16], in test [17], in test [19] and in test [20] was “inactive” throughout. Besides, the molecule was called inactive in test [18].
